Reference: the OligoGym collection

These sequences were tested against SAMD10 (assay: pooled miR-30 sensor sort-seq; sequence = guide strand). Conditions: shRNA.

Sequence	sensor-assay potency score (higher = more potent)
TTGTGGGGACAGTGCTTCTTGA	-1.41
TTACTTCTCATGAATAGAGGGG	0.161
TGCTTCTTGAGCCACTTGCAGA	-1.33
TAGACGAGGTAGTTGTGGGGAC	-0.47
TAAATAAACAGACTCCCTGGGA	-0.205
TAGTGGTCAGAGTACAGCCGGC	-1.02
ATGCTCTCAGCTGACACCGTGT	-1.22
TATGGTACAGGCCATAGTGGTC	-1.37
TAAATAATGATGAAAGTGCTTG	-0.363
TTGTGCCACATTTTGTCTCTGG	-0.0935
ATAGTGGTCAGAGTACAGCCGG	-1.22
TGCAGGAGCTTGATTGGCCTGC	-1.14

These sequences were tested against SAMD3 in the same assay as above. Conditions: shRNA.

Sequence	sensor-assay potency score (higher = more potent)
TTTTTCTCCACCAACCAACTGC	-0.0677
TTCTGCTCTGCTAACATGCATT	-1.16
TTAACTTCCAACACAGGTGTGG	0.183
TAAAACATAGGACTTCGTCCAC	0.0328
TTGTTTCACATTTCTTCTCTGT	0.377
TTCTCCACCAACCAACTGCAGA	-1.35
TTCAACATGTCTTCATCTGTGT	0.839
TTGAAATCTATGAACTAGCTCT	0.87
TAAATCCATCAGAACAGCCTGG	-0.235
TTGCTCATCATCTTCTATGGGT	0.349
TGTAACACAGTCGTCCACCTTT	-0.369
